Inhibition data for 39 compounds are collected here from ChEMBL document CHEMBL4296182, “CO-ADD screening of NIH NCI Diversity Set V”.

Entries with a potency or affinity are not part of this list.

The term Inhibition denotes the drop in the measured response relative to a control, in per cent.

One assay has as its system Candida albicans. The settings on record: 20 µM.
Turning to `CCCSc1ncnc2[nH]ncc12`, the Inhibition amounted to 6.91%. For `CCCCOC(=O)c1cccnc1`, the Inhibition worked out at 1.04%.

`Cc1cc(NC(=O)c2ccccc2)c(Cl)cc1N`: the Inhibition came to 3.76%. Consider `c1ccc(-c2nc(-c3ccccn3)nc(-c3ccccn3)n2)nc1`, for which the Inhibition came out at 2.65%.

As for `Cc1c(C(C)(C(=O)O)c2c(C)n(C)c3ccccc23)c2ccccc2n1C`, the Inhibition was 9.04%.

Turning to `O=C1NC(=O)C2(CCc3ccccc32)N1` (stereo not given), the Inhibition came to 4.28%. Consider `Cn1ncc2c(Nc3ccc(Br)cc3)nc(Nc3ccc(Br)cc3)nc21`, for which the Inhibition is -0.11%.

Turning to `CC(C)(C)n1nc(C2CC2)cc1NC(=O)Nc1ccc(Cl)cc1`, the Inhibition amounted to 4.6%. For `CC1(C)OC2C(CO)OC(n3cnc4c(S)ncnc43)C2O1` (stereo not given), the Inhibition turned out to be 4.06%.

Consider `CC1CO/C(=C2\C(=O)OCC2C)C1` (stereo not given), for which the Inhibition amounted to 41.2%.

For `Cl.O=C(O)c1ccc(NCc2nc3ccccc3[nH]2)cc1`, the Inhibition was determined as 1.6%.

Take `CCCC1OC(c2cc3c(cc2Cl)OCO3)OCC1CC` (stereo not given): the Inhibition stood at 5.6%. Regarding `CC(C)(C)NC(=O)c1ccc(C(=O)NC(C)(C)C)cc1`, the Inhibition came out at 8.15%.

Turning to `Cc1nc2ccccc2nc1N1CCCC1`, the Inhibition was 2.02%. In the case of `Oc1cc(-c2nn[nH]n2)nc(O)n1`, the Inhibition came to 1.84%.

As for `CC1=C2C3OC(=O)C(C)C3CCC2(C)C=C(Cl)C1=O` (stereo not given), the Inhibition was found to be 1.04%.

The test system of a further assay is Cryptococcus neoformans. The settings on record: Concentration 20 uM; ASSAY_TEST Inhibition of Fungal Growth; detection method Resazurin; Absorption (OD600-OD570); plate type 384well; NBS; CORNING #3640. A general note: Alamar Blue is a resazurin reagent that responds to reducing activity.
Consider `Cn1nc(N)c2ncc(C(Cl)(Cl)Cl)nc21`, for which the Inhibition is -10.84%. Turning to `CCOC(=O)Nc1ccc2[nH]c(-c3cscn3)nc2c1`, the Inhibition is -11.31%. `O=C(O)c1ccccc1C(=O)Nc1ccccc1[N+](=O)[O-]`: the Inhibition is -12.04%. In the case of `Cc1cccc(N2CCN(CC(O)COc3ccc(Cl)cc3)CC2)c1` (stereo not given), the Inhibition is -12.55%.

As to `O=[N+]([O-])/C=C/c1cc2ccccc2[nH]1`, the Inhibition is given as -1.09%.

For the compound `c1ccc(Sc2ncnc3ccccc23)cc1`, the Inhibition was -14.16%. Still for that read-out and setting: under `CCCCOc1ccc(Nc2cc(Cl)ccc2C(=O)O)cn1` stands -7.88%; under `Cn1c(=O)c2c(nc(OCCc3ccccc3)n2C)n(C)c1=O`, -6.56%. `c1ccc(NN(Cc2ccncc2)c2ccccc2)cc1`: the Inhibition is -6.08%. For the compound `Nc1ncnc2c1ncn2C=C=CCO`, the Inhibition is recorded as -2.86%.

For the compound `O=C1c2ccccc2C(=O)c2c(Nc3ccc(CCO)cc3)ccc(O)c21`, the Inhibition is recorded as -4.75%. Turning to `Cc1ccc(C#CC(C)(O)C(C)(C)C)cn1` (stereo not given), the Inhibition is on record as -1.46%. Take `CCOc1cc2c(Cl)ncnc2c(OCC)c1OCC`: the Inhibition is recorded as -6.05%. Take `O=C(NC1(N2CCOCC2)CC1)c1ccc(Cl)cc1`: the Inhibition is -0.42%. On the same count and under the same terms, the result for `CS(=O)(=O)Oc1ccc(Br)c2cccnc12` reads -11.45%; that for `Cc1nnsc1C(=O)NCc1c(F)cccc1Cl`, -9.18%. As to `Cc1cccc(NC2=C(C#N)C(=O)NC3(CCCC3)S2)c1`, the Inhibition turned out to be 1.34%. Turning to `CCOC(=O)C(=O)C1C(=O)Nc2ccccc21` (stereo not given), the Inhibition was -6.08%. Regarding `C=CCNC(=S)NCC=C`, the Inhibition amounted to 2.25%. In the case of `C=CCOC(=O)/C=C\C(=O)NC(N)=O`, the Inhibition turned out to be 0.75%.

In the case of `Cc1ccc(S(=O)(=O)N(C)C)cc1[N+](=O)[O-]`, the Inhibition is reported as -3.84%. The same measure, in the same setting: the result for `COC(=O)C1CC(O)C(O)C(O)C1` (stereo not given) reads -4.69%. Consider `COc1c(NC=O)c2c(c([N+](=O)[O-])c1OC)C(=O)OC2`, for which the Inhibition worked out at 2.82%.

With `CCCSc1ncnc2[nH]ncc12`, the Inhibition was -5.45%. In the case of `CCCCOC(=O)c1cccnc1`, the Inhibition is listed as -0.89%. On to `Cc1cc(NC(=O)c2ccccc2)c(Cl)cc1N`, for which the Inhibition is given as -3.43%.

As to `c1ccc(-c2nc(-c3ccccn3)nc(-c3ccccn3)n2)nc1`, the Inhibition is reported as -6.65%. `Cc1c(C(C)(C(=O)O)c2c(C)n(C)c3ccccc23)c2ccccc2n1C`: the Inhibition is on record as -5.48%. Turning to `O=C1NC(=O)C2(CCc3ccccc32)N1` (stereo not given), the Inhibition came out at 0.2%. With `Cn1ncc2c(Nc3ccc(Br)cc3)nc(Nc3ccc(Br)cc3)nc21`, the Inhibition is -3.38%. `CC(C)(C)n1nc(C2CC2)cc1NC(=O)Nc1ccc(Cl)cc1`: the Inhibition was 3.95%. Turning to `CC1(C)OC2C(CO)OC(n3cnc4c(S)ncnc43)C2O1` (stereo not given), the Inhibition is on record as -14.25%. With `CC1CO/C(=C2\C(=O)OCC2C)C1` (stereo not given), the Inhibition is listed as -12.83%. Consider `Cl.O=C(O)c1ccc(NCc2nc3ccccc3[nH]2)cc1`, for which the Inhibition is given as -6.81%.

Turning to `CCCC1OC(c2cc3c(cc2Cl)OCO3)OCC1CC` (stereo not given), the Inhibition is given as -15.5%. On to `CC(C)(C)NC(=O)c1ccc(C(=O)NC(C)(C)C)cc1`, for which the Inhibition was -7.37%.

In the case of `Cc1nc2ccccc2nc1N1CCCC1`, the Inhibition is reported as -9.29%. Consider `Oc1cc(-c2nn[nH]n2)nc(O)n1`, for which the Inhibition is recorded as 0.69%. Regarding `CC1=C2C3OC(=O)C(C)C3CCC2(C)C=C(Cl)C1=O` (stereo not given), the Inhibition is on record as -2.81%.
